Consider 40 molecules from PubChem BioAssay (NCATS).

“And” between values parts separate entries of the source, which are not always exact repeats. Equal values may be shown once. Records with an inconclusive call do not appear. Entries that show only a call come without a potency. The source made the active and inactive calls. The call rests on the fitted dose curve; in most records, active means well fitted inhibition curve with a large enough effect; inconclusive means small, poorly fitted or top-dose-only effect; inactive means no such curve, though single readings can be large or run the other way.
Potency means the concentration at half of the fitted maximal effect.

Sequence of M-phase phosphoprotein 8 (Homo sapiens) (Q99549 whole entry, looked up): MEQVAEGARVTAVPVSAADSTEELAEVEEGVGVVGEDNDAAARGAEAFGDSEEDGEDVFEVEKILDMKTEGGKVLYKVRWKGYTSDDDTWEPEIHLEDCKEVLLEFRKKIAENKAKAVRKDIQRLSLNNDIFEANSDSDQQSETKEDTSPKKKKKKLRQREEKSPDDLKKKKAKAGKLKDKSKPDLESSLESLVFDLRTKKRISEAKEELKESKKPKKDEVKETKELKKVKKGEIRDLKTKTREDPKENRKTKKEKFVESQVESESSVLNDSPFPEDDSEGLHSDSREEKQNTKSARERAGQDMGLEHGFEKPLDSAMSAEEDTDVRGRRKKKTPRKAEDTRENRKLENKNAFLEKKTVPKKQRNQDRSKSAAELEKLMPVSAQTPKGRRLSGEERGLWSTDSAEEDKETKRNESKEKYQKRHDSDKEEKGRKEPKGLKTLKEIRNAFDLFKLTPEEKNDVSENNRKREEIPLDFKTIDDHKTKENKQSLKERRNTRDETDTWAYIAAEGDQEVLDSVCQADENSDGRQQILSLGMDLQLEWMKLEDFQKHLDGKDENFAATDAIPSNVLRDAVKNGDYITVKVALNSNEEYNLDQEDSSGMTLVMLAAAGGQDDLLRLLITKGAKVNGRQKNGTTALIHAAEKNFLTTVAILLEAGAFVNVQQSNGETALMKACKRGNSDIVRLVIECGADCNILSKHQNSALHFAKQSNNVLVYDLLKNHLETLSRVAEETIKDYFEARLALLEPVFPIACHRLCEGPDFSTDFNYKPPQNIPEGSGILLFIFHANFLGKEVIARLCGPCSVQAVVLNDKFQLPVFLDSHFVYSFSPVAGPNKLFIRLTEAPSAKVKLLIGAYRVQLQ

This assay concerns the target M-phase phosphoprotein 8 (Homo sapiens) (UniProt Q99549). Nature of the assay: qHTS Validation Assay for Inhibitors for MPP8 Chromodomain Interactions with Methylated Histone Tails (AID 488949). Further: nearly all actives have a fitted effect of over 55% in size. Particulars: AlphaScreen MPP8 binding to H3K9me3 peptide; series mostly up to 57.1 µM. From the text:
As our understanding of epigenetics expands, it is becoming clear that players in this field are potential targets for drug development. This area of epigenetic therapy has established applications for the treatment of cancer and neurological diseases. We have been involved in this field for a number of years and have performed high-throughput screens to identify the first small molecule inhibitors of protein methyltransferases. These methyltransferases target multiple substrates, and thus regulate many arms of an epigenetic pathway. The methylation of different substrates often generates docking sites for effector proteins that harbor binding domains (chromo, tudor, PHD, MBT and ANK repeats). It has been proposed that the binding sites generated for different proteins by these post-translational modifcations mediate downstream effects on chromatin. Consistent with this theory, di- and tri-methylation of histone H3K9 facilitates the binding of heterochromatin protein HP1. The HP1 protein harbors a chromodomain that is responsible for the methyl-dependent interaction between HP1 and lysine 9 of histone H3. HP1 was first described in flies as a heterochromatin associated protein that can regulate gene silencing. It harbors a chromodomain that binds H3K9me3. In addition, it harbors a chromoshadow domain that interacts with a large number of proteins that are involved in heterochromatin formation and gene repression. There are three highly related HP1 isoforms. All three variants are associated with pericentric heterochromatin and it is not clear whether they have specific or redundant functions. MPP8 is also involved in the repression of gene in euchromatic regions (unpublished data) and like HP1 its chromodomain binds H3K9me3. MPP8 harbors an ankyrin repeat region that is likely involved in binding and recruiting interacting proteins with transcriptional repressive function, much like the chromoshadow domain of HP1 does. We hypothesize that by inhibiting specific protein-protein interactions we will be able to develop compounds that block a single arm of an epigenetic pathway. The specificity attained by blocking a single protein-protein interaction will be far greater than that attained by blocking the enzyme that regulates one of many interactions. Low-affinity protein-protein interactions (Kd in the single- to double-digit micromolar range) such as those discussed here have been very difficult to assay by traditional techniques such as fluorescence polarization or fluorescence resonance energy transfer. We have developed a sensitive chemiluminescence-based assay (Quinn, et al. 2009), which serves as the starting point for this project. The following is a validation assay to identify lead compounds that can block methyl-dependent protein-protein interactions (specifically MPP8), which can be used as probes to analyze these methyl-driven interactions and perhaps even developed into targeted epigenetic therapies. Assay Provider: Mark T. Bedford, MD Anderson Screening Center PI: Austin, C.P. Screening Center: NIH Chemical Genomics Center [NCGC]
To each well, 2 uL of MPP8 protein (final 50 nM) and 1 uL biotinylated histone peptide trimethylated at Lys9 [b-H3(1-18)K9me3] (final 50 nM) was added in 1x PBS buffer, pH 7.4, containing 0.01% Tween-20 using a nanoliter dispenser. Formation of a protein-peptide complex proceeded at room temperature for 30 min. A Kalypsys pin-tool was employed to transfer 23 nL of library compound solution in DMSO to each well. Aurintricarboxylic acid (ATA) was used as an intraplate control with a 12-point titration in duplicate. Following a 30 min incubation of the protein-peptide complex with compounds at room temperature, a mixture of 40 ug/mL each streptavidin-coated donor and nickel chelate acceptor AlphaScreen beads (final 10 ug/mL) was added in a 1 uL dispense for a final volume of 4 uL. Plates were incubated protected from the light for 30 min at room temperature. […]
For orientation: Quantitative high-throughput screening tests each substance at several concentrations.
Regarding `CC(C)(CO)Cc1cc(C(C)(C)C)c(O)c(C(C)(C)C)c1`, the Potency entry is “inactive”.
For `C=CCN1CCc2cc(O)c(O)cc2C(c2ccccc2)C1` (stereo not given), the Potency result is “inactive”.
As to `NC1CONC1=O` (stereo not given), the Potency result is “inactive”.
In the case of `C[N+](C)(C)CC=O`, the Potency result was “inactive”.
In the case of `NC(=O)CC[C@H](N)C(=O)O`, the Potency result is “inactive”.
Regarding `CN[C@H](CC(=O)O)C(=O)O`, the Potency entry is “inactive”.
To `COc1ccccc1N1CCN(CCCCNC(=O)c2ccc3ccccc3c2)CC1` belongs “inactive”; to `Cc1nc(N=Nc2ccc(C(=O)O)cc2)c(COP(=O)(O)O)c(C=O)c1O`, “inactive”.
For `COc1ccccc1N1CCN(CCN(C(=O)c2ccc(F)cc2)c2ccccn2)CC1`, the Potency entry was “inactive”.
Take `NC(Cc1cccc(-c2ccccc2CP(=O)(O)O)c1)C(=O)O` (stereo not given): the Potency entry was “inactive”.
Regarding `CCCCCCCCCCCCCCCCCCOC[C@H](COP(=O)([O-])OCC[N+](C)(C)C)OC`, the Potency entry is “inactive”.
The same measure for `CCN1C(=O)C=CC1=O`: “inactive”; for `CCCCCCCC/C=C\CCCCCCCC(=O)NCCc1ccc(O)c(O)c1`: “inactive”.
Consider `C[C@H](O)C(=O)C1=Nc2c(nc(N)[nH]c2=O)NC1`, for which the Potency result is “inactive”.
On to `Nc1ccc(-c2nc3ccc(-c4nc5ccc(N)cc5[nH]4)cc3[nH]2)cc1`, for which the Potency was 44.7 µM (active) and 26.7 µM (active).
Turning to `c1ccc(C2CN3CCSC3=N2)cc1` (stereo not given), the Potency entry was “inactive”.
In the case of `CNc1ncnc2c1ncn2[C@H]1C[C@H](OP(=O)(O)O)[C@@H](COP(=O)(O)O)O1`, the Potency entry is “inactive”.
`COc1ccc2c(c1)c(CC(=O)O)c(C)n2Cc1ccc(Cl)cc1`: the Potency result was “inactive”.
Take `Oc1ccc(/C=C/c2ccc(/C=C/c3ccc(O)cc3)c(Br)c2)cc1`: the Potency entry was “inactive”.
The same measure for `COc1ccc2c(c1)c(CC(=O)O)c(C)n2C(=O)c1ccccc1`: “inactive”; for `CCN(CC)CCOC(=O)c1cc(Cl)c(N)cc1OC`: “inactive”.
To `NC1(C(=O)O)CC1` belongs “inactive”; to `Fc1ccc(CN(C2=NCCN2)c2c(Cl)cccc2Cl)cc1`, “inactive”.
Take `Cn1c(=O)c2[nH]c(C3CCCC3)nc2n(C)c1=O`: the Potency result is “inactive”.
As to `Cc1ccc([N+](=O)[O-])cc1S(=O)(=O)N(C)C`, the Potency entry is “inactive”.
Turning to `CCCN(CCc1ccccc1)C1CCc2c(O)cccc2C1` (stereo not given), the Potency result was “inactive”.
With `Nc1ncnc2c1ncn2C1CCCC1`, the Potency result is “inactive”.
To `O=C(O)/C=C/c1ccc(O)c(O)c1` belongs “inactive”; to `CC(=O)NCCc1c[nH]c2ccc(O)cc12`, “inactive”.
Take `Cc1nc2n(c(=O)c1CCN1CCC(c3noc4cc(F)ccc34)CC1)CCCC2O` (stereo not given): the Potency entry is “inactive”.
As for `COc1cc2c(CCNC(C)=O)c[nH]c2cc1O`, the Potency entry was “inactive”.
`C[C@@H](NCCc1ccc(O)cc1)[C@@H](O)c1ccc(O)cc1`: the Potency entry is “inactive”.
Take `COc1ccc(-c2ccc(N)[n+](CCCC(=O)O)n2)cc1`: the Potency result was “inactive”.
In the case of `CC(=O)C(C)=O`, the Potency result was “inactive”.
In the case of `NCCC1CCCC(CCN)N1` (stereo not given), the Potency result is “inactive”.
On to `CCCOC(=O)c1c(-c2ccccc2)nc(CC)c(C(=O)SCC)c1CCC`, for which the Potency entry was “inactive”.
On to `O=c1[nH]c2cc(Cl)ccc2c(O)c1-c1ccc(Oc2ccccc2)cc1`, for which the Potency entry is “inactive”.
In the case of `COc1cc(N)c(Cl)cc1C(=O)OCCN1CCCCC1`, the Potency entry was “inactive”.
For `O=c1onc2n1-c1cc(Br)ccc1OC2`, the Potency result was “inactive”.
`N[C@H](C(=O)O)[C@H](O)C(=O)O`: the Potency result is “inactive”.
